Assay results from PubChem BioAssay AID1159580 (chemical genetic matrix, 2015).
The campaign covered roughly 5,500 compounds. About 2,000 (36%) were called active. Roughly 18% stayed inconclusive and do not appear here. No stated cut-off is given here; in the data, active means normalized growth mostly below about 0.91 (no sharp cut-off); inconclusive means no clear call, values can overlap the other calls; inactive means mostly above about 0.92. The list shows a part of the results.

Assay: chemical genetic growth profiling, strain panel (AID 1159580);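 further: tested at 20 µM; growth read once vehicle control cultures reached saturation at 30 °C; 1 = growth at the plate median or of vehicle wells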
Settings: S. cerevisiae deletion strains, growth OD

Measured: normalized growth

C=C1CC2C(CCC3(C)C(=O)CCC23)C2(C)C=CC(=O)C=C12 (stereo unspecified)
inactive: locus YAL021C, strain ccr4, stronger effect = lower value 0.958 | locus YAL030W, strain snc1, stronger effect = lower value 0.949 | locus YBL061C, strain skt5, stronger effect = lower value 0.928 | locus YBR023C, strain chs3, stronger effect = lower value 0.941 | locus YBR171W, strain sec66, stronger effect = lower value 0.92 | locus YBR231C, strain swc5, stronger effect = lower value 0.943 | locus YBR279W, strain paf1, stronger effect = lower value 0.963 | locus YCL011C, strain gbp2, stronger effect = lower value 0.935 | locus YCL016C, strain dcc1, stronger effect = lower value 0.983 | locus YCL069W, strain vba3, stronger effect = lower value 0.927 | locus YCR088W, strain abp1, stronger effect = lower value 0.947 | locus YDL005C, strain med2, stronger effect = lower value 0.942 | locus YDL040C, strain nat1, stronger effect = lower value 0.941 | locus YDR001C, strain nth1, stronger effect = lower value 0.936 | locus YDR069C, strain doa4, stronger effect = lower value 0.944 | locus YDR137W, strain rgp1, stronger effect = lower value 0.931 | locus YDR159W, strain sac3, stronger effect = lower value 0.919 | locus YDR195W, strain ref2 0.945 | locus YDR297W, strain sur2, stronger effect = lower value 0.946 | locus YDR335W, strain msn5, stronger effect = lower value 0.951 | locus YEL061C, strain CIN8 (second series), stronger effect = lower value 0.922 | locus YER015W, strain faa2, stronger effect = lower value 0.939 | locus YER016W, strain bim1, stronger effect = lower value 0.955 | locus YER111C, strain swi4, stronger effect = lower value 0.945 | locus YER155C, strain BEM2 (second series), stronger effect = lower value 0.946 | locus YFR010W, strain ubp6, stronger effect = lower value 0.928 | locus YGL167C, strain pmr1, stronger effect = lower value 0.928 | locus YGL173C, strain kem1, stronger effect = lower value 0.95 | locus YGL240W, strain doc1, stronger effect = lower value 0.95 | locus YGL253W, strain hxk2, stronger effect = lower value 0.944 | locus YHR013C, strain ard1, stronger effect = lower value 0.908 | locus YHR027C, strain rpn1, stronger effect = lower value 0.93 | locus YHR142W, strain chs7, stronger effect = lower value 0.905 | locus YJL092W, strain hpr5, stronger effect = lower value 0.932 | locus YJL095W, strain BCK1 (second series), stronger effect = lower value 0.952 | locus YJL115W, strain asf1, stronger effect = lower value 0.928 | locus YJL129C, strain trk1, stronger effect = lower value 0.96 | locus YJL154C, strain vps35, stronger effect = lower value 0.936 | locus YJL166W, strain qcr8, stronger effect = lower value 0.962 | locus YJL187C, strain SWE1, stronger effect = lower value 0.939 | locus YKL160W, strain elf1, stronger effect = lower value 0.998 | locus YKR026C, strain gcn3, stronger effect = lower value 0.939 | locus YKR091W, strain srl3, stronger effect = lower value 0.95 | locus YLL001W, strain dnm1, stronger effect = lower value 1.01 | locus YLL026W, stronger effect = lower value 0.936 | locus YLL041C, strain sdh2, stronger effect = lower value 0.939 | locus YLR027C, strain aat2, stronger effect = lower value 0.98 | locus YLR221C, strain rsa3, stronger effect = lower value 0.992 | locus YLR258W, strain gsy2, stronger effect = lower value 0.945 | locus YLR262C, strain YPT6 (second series), stronger effect = lower value 0.925 | locus YLR320W, strain mms22, stronger effect = lower value 0.991 | locus YLR342W, strain FKS1, stronger effect = lower value 0.929 | locus YLR357W, strain rsc2, stronger effect = lower value 0.991 | locus YLR370C, strain arc18, stronger effect = lower value 0.937 | locus YLR384C, strain iki3, stronger effect = lower value 0.925 | locus YML120C, strain ndi1, stronger effect = lower value 0.96 | locus YMR058W, strain fet3, stronger effect = lower value 0.929 | locus YMR125W, strain sto1, stronger effect = lower value 0.989 | locus YMR129W, stronger effect = lower value 0.928 | locus YMR205C, strain PFK2, stronger effect = lower value 0.992 | locus YMR231W, strain pep5, stronger effect = lower value 0.946 | locus YNL209W, strain ssb2, stronger effect = lower value 0.957 | locus YNL248C, strain rpa49, stronger effect = lower value 1 | locus YNL322C, strain KRE1 (second series), stronger effect = lower value 0.934 | locus YNR049C, strain mso1, stronger effect = lower value 0.932 | locus YOR070C, strain gyp1, stronger effect = lower value 0.938 | locus YOR080W, strain dia2, stronger effect = lower value 0.934 | locus YOR083W, strain WHI5, stronger effect = lower value 0.994 | locus YOR106W, strain vam3, stronger effect = lower value 0.969 | locus YOR265W, strain rbl2, stronger effect = lower value 0.948 | locus YOR270C, strain vph1, stronger effect = lower value 0.895 | locus YOR290C, strain snf2, stronger effect = lower value 0.941 | locus YPL051W, strain arl3, stronger effect = lower value 0.988 | locus YPL078C, strain atp4, stronger effect = lower value 1 | locus YPL106C, strain sse1, stronger effect = lower value 0.95 | locus YPL240C, strain hsp82, stronger effect = lower value 0.969
active: locus YAL026C, strain drs2, stronger effect = lower value 0.905 | locus YBR009C, strain hhf1, stronger effect = lower value 0.85 | locus YDR334W, strain swr1, stronger effect = lower value 0.896 | locus YDR392W, strain spt3, stronger effect = lower value 0.733 | locus YEL003W, strain gim4, stronger effect = lower value 0.912 | locus YEL037C, strain rad23, stronger effect = lower value 0.917 | locus YGL227W, strain vid30, stronger effect = lower value 0.874 | locus YJL164C, strain tpk1, stronger effect = lower value 0.916 | locus YNL071W, strain lat1, stronger effect = lower value 0.883 | locus YOR001W, strain rrp6, stronger effect = lower value 0.881
